This is part of a sample that, as a whole, favours compounds with a hit. Of some 83,000 tested, about 20% had one in any assay.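 Plates (96-well) were seeded with cells, treated with compound at one concentration, and incubated for 48 hours before percent growth was determined.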 Activity calls are given as the source filed them. How the source made its calls: active means growth percent below 10; inactive means the rest.

One test deals with OVCAR-4 ovarian. The test can be described thus: NCI-60 one-dose screen, 48 h (100 = growth as untreated, 0 = no growth, -100 = all killed). The following applies: 10 µM.
For the compound `CCCOCC(O)CNCCN` (configuration not stated), the growth is 102% (inactive).

Take `CCCC(C)c1ccc(OCCCCCCN2CCNCC2)cc1` (configuration not stated): the growth was 62.2% (inactive). As to `Nc1cc(O)cc(O)c1`, the growth is 94.1% (inactive).

Regarding `Cc1cc(C(C)(C)CC(C)(C)C)ccc1OCCOCC[N+](C)(C)Cc1ccccc1`, the growth is 2.92% (active). Same read-out and setting: next, `CC(C)c1[nH]nc2c(NCc3ccc(-c4ccccn4)cc3)nc(SCCN)nc12`: -3.8% (active); `CC(=O)c1c(O)cc2c3c1OC(C)(C)C1CCC(C)(CC31)O2` (configuration not stated): 89.6% (inactive).

For the compound `CN(C)CCCN1c2ccccc2Sc2ccc(C(F)(F)F)cc21`, the growth is 44.4% (inactive). Same read-out and setting: next, `CNC(=O)c1cc(Oc2ccc(NC(=O)Nc3ccc(Cl)c(OC4CCCCC4)c3)c(F)c2)ccn1`: 28.6% (inactive); `O=C(Nc1cccc(F)c1)Nc1cccc(Cl)c1`: 87.2% (inactive); `CCN(CC)CC(O)CNc1ccnc2cc(Cl)c(Cl)cc12` (configuration not stated): 85.9% (inactive). Same read-out and setting: then `CCCCCCOc1ccc(/C=C/C(=O)c2ccc(B(O)O)cc2)cc1`, with 64.6% (inactive); and `CC1(C)CC(OCCCC[P+](c2ccccc2)(c2ccccc2)c2ccccc2)CC(C)(C)N1O`, with 21.5% (inactive). For the compound `Fc1cc(-c2ncc(-c3cc(F)c(F)c(F)c3)c(NC3CCCCCC3)n2)cc(F)c1F`, the growth is 89.1% (inactive). In the case of `O=C(NC1CCCC1)c1ccc(N2CCC(NCc3cccc(C(F)(F)F)c3)CC2)cc1`, the growth is 89.5% (inactive). On the same count and under the same terms, next, `CC1=CC2OC34COC3CC(OC(=O)C(F)(F)F)C4(C)C2(C)CC1` (configuration not stated): 103% (inactive); `CCCCOCCOCCOCc1cc2c(cc1Br)OCO2`: 105% (inactive); `CCCCCCCCCCN=C(c1ccc(N(C)C)cc1)c1ccc(N(C)C)cc1`: 59.8% (inactive). On the same count and under the same terms, next, `COc1cccc2c1C(=O)c1c(O)c3c(c(O)c1C2=O)C[C@@](O)(C(=O)COC(=O)c1cccnc1)C[C@@H]3OC1CC(N)C(O)C(C)O1` (some centres not stated): 0.907% (active); `COc1ccc(/C(=C/c2cc(OC)c(OC)cc2[N+](=O)[O-])C(=O)O)cc1`: 113% (inactive). Still for that read-out and setting: next, `Nc1ccccc1NC(=O)CCCCCCC(=O)Nc1ccc2c(c1)/C(=C/c1ccc[nH]1)C(=O)N2`: 35.1% (inactive).

As to `CCOC(=O)c1c(C)n(-c2ccc(Cl)cc2)c2ccc(OC(=O)/C=C/c3ccccc3)cc12`, the growth is 81.6% (inactive). Same read-out and setting: then `Cc1nnc2c3nnc(-c4ccc(Cl)cc4)n3c3ccccc3n12`, with 115% (inactive); and `CCOc1ccc2c(c1)CC[C@@H]1[C@@H]2CC[C@]2(C)[C@@H](O)[C@@H](O)C[C@@H]12`, with 90.2% (inactive). Same read-out and setting: then `COC(=O)[C@]12CC[C@@H](C)[C@H](C)[C@@H]1C1=CC[C@@H]3[C@@]4(C)CC(=O)[C@H](O)[C@@](C)(CO)[C@@H]4C(=O)C[C@@]3(C)[C@]1(C)CC2`, with 13.8% (inactive); and `CCCCn1c(=O)[nH]c2c(c1=O)C(c1ccc(Cl)cc1)c1c([nH]c(=O)n(CCCC)c1=O)N2`, with 102% (inactive); and `CCC(CCNc1cc(OC)cc2cccnc12)CN1C(=O)c2ccccc2C1=O` (configuration not stated), with 16.9% (inactive). On the same count and under the same terms, then `COc1ccc(C(=O)c2sc3nc(-c4cccs4)ccc3c2N)cc1OC`, with 61.2% (inactive). As to `O=C/C=C/c1ccc([N+](=O)[O-])cc1Cl`, the growth was 114% (inactive).

In the case of `C/C(=N\NC(=O)c1sc(=S)n(C)c1N)c1cc2ccccc2o1`, the growth was 61% (inactive).

As to `Cc1ccc(-c2cc(C(=O)Nc3ccc(S(=O)(=O)N4CCCCC4)cc3)[nH]n2)c(O)c1`, the growth is 38.5% (inactive). As to `CC(=O)OC1Oc2ccccc2-c2oc(=O)c(-c3ccc(F)cc3)cc21` (configuration not stated), the growth is 88.6% (inactive). On the same count and under the same terms, next, `COc1ccc(Nc2nc(NCc3ccccc3)c3ccccc3n2)cc1`: -37.2% (active); `CCOC(=O)c1c(O)c2cc(-c3ccccc3)nc(OCC)c2c(=O)n1C`: 90.1% (inactive); `COc1ccc(-c2nnc(SCC(=O)c3ccccc3)o2)cc1`: 108% (inactive).

For the compound `CC(=O)Oc1c(C)c(C)c2c(c1C)CCC(C)(CC(=O)OCCCCCCCCCCC[P+](c1ccccc1)(c1ccccc1)c1ccccc1)O2` (configuration not stated), the growth is -83.2% (active). `Cc1ccccc1[P+](Cc1ccccc1)(c1ccccc1)c1ccccc1`: the growth is 8.97% (active).

A further test deals with SK-OV-3 ovarian. Described as above. To be noted: 10 µM.
As for `CCCOCC(O)CNCCN` (configuration not stated), the growth was 97.4% (inactive). Still for that read-out and setting: next, `Cc1cc(C(C)(C)CC(C)(C)C)ccc1OCCOCC[N+](C)(C)Cc1ccccc1`: 11% (inactive); `CC(=O)c1c(O)cc2c3c1OC(C)(C)C1CCC(C)(CC31)O2` (configuration not stated): 97.6% (inactive). On the same count and under the same terms, then `CN(C)CCCN1c2ccccc2Sc2ccc(C(F)(F)F)cc21`, with 20.2% (inactive). On to `CCN(CC)CC(O)CNc1ccnc2cc(Cl)c(Cl)cc12` (configuration not stated), for which the growth is 106% (inactive).

With `Fc1cc(-c2ncc(-c3cc(F)c(F)c(F)c3)c(NC3CCCCCC3)n2)cc(F)c1F`, the growth is 115% (inactive).

As to `COc1c(C)c(C)c(OC)c2c1[nH]c(=O)c1c3cccnc3cn21`, the growth is 103% (inactive).

As for `CC1(C)CCc2cc(-c3ccn(S(=O)(=O)c4ccc(Cl)cc4)n3)ccc2O1`, the growth was 91.3% (inactive).

In the case of `CCCCOCCOCCOCc1cc2c(cc1Br)OCO2`, the growth is 96.5% (inactive). On the same count and under the same terms, next, `COc1cccc2c1C(=O)c1c(O)c3c(c(O)c1C2=O)C[C@@](O)(C(=O)COC(=O)c1cccnc1)C[C@@H]3OC1CC(N)C(O)C(C)O1` (some centres not stated): 22.5% (inactive); `COc1ccc(/C(=C/c2cc(OC)c(OC)cc2[N+](=O)[O-])C(=O)O)cc1`: 99.9% (inactive). On the same count and under the same terms, next, `CCOC(=O)c1c(C)n(-c2ccc(Cl)cc2)c2ccc(OC(=O)/C=C/c3ccccc3)cc12`: 93.9% (inactive). The same measure, in the same setting: next, `CCOc1ccc2c(c1)CC[C@@H]1[C@@H]2CC[C@]2(C)[C@@H](O)[C@@H](O)C[C@@H]12`: 113% (inactive). Regarding `COC(=O)[C@]12CC[C@@H](C)[C@H](C)[C@@H]1C1=CC[C@@H]3[C@@]4(C)CC(=O)[C@H](O)[C@@](C)(CO)[C@@H]4C(=O)C[C@@]3(C)[C@]1(C)CC2`, the growth is 3.85% (active). Still for that read-out and setting: next, `CCCCn1c(=O)[nH]c2c(c1=O)C(c1ccc(Cl)cc1)c1c([nH]c(=O)n(CCCC)c1=O)N2`: 94.7% (inactive); `COc1ccc(Nc2nc(NCc3ccccc3)c3ccccc3n2)cc1`: 13.4% (inactive).
